Screening data as filed in PubChem BioAssay.
TDP1 inh – qHTS Assay for Inhibitors of Tyrosyl-DNA Phosphodiesterase (TDP1); Potency, µM (series often up to 130 µM), inactives show at the highest dose activity change, negative = inhibition, most hits filed as inhibitors; 0.28% of 350,000 active; AID 485290, 2010; recombinant TDP1, AlphaScreen DNA substrate cleavage; also: potency is read from the fitted curve at half-maximal effect; % is scaled to controls: 0 for no effect and ±100 for the full control effect; nearly all actives have a fitted effect of over 40% in size
Target sequence (Q9NUW8 whole entry, looked up): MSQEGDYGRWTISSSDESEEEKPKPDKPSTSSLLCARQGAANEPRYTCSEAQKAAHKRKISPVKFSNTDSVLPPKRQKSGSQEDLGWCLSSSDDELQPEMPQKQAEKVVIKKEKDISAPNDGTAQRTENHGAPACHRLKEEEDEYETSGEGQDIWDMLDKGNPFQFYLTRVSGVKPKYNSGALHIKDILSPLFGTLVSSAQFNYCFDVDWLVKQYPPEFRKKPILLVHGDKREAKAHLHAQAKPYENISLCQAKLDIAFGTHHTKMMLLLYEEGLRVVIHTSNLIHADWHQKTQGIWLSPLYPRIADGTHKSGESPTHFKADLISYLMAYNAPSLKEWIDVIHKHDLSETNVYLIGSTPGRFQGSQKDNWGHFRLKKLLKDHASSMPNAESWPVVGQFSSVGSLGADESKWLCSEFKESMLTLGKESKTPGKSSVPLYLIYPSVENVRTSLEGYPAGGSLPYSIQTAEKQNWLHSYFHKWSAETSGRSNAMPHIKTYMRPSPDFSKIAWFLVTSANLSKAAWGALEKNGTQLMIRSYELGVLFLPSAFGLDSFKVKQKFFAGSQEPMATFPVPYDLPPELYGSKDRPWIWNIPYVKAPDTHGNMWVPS
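Here, a 5' biotin and 3' phosphotyrosine-FITC DNA oligonucleotide reports Tdp1 activity: intact substrate bridges AlphaScreen beads, while cleavage leaves a 3' phosphate and drops signal. All incubations at room temperature.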
HepG2 viability – qHTS for Inhibitors of TGF-b: Cytotox Counterscreen; Potency, µM (series often up to 46.1 µM), inactives show top-dose activity change, negative = cytotoxicity, hits mostly cytotoxic; AID 588856, 2011; 0.76% of 410,000 active; HepG2 CAGA-GFP viability, ATP luminescence, 18 h; also: potency is read from the fitted curve at half-maximal effect
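HepG2 CAGA-GFP cells (1000/well, DMEM with 1% FBS) received compound, then TGF-beta at 500 pg/mL final, and were incubated 18 hours at 37 degrees C. Viability was read by CellTiter-Glo luminescence. Media-only wells were set as complete cell-killing and DMSO as no toxicity.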
TGFb SMAD3 inh – qHTS for Inhibitors of TGF-b; Potency, µM (doses to about 46.1 µM), without a hit: top-dose activity, negative = inhibition, most hits filed as inhibitors; 1.2% of 410,000 active; HepG2 CAGA-GFP TGF-b/SMAD3 reporter, GFP fluorescence, 18 h; TGF-beta stimulated, 500 pg/mL final; AID 588855, 2011; also: potency is read from the fitted curve at half-maximal effect; % is scaled to controls: 0 for no effect and ±100 for the full control effect; nearly all actives have a fitted effect of over 65% in size
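HEPG2 CAGA-GFP cells (1000/well, DMEM with 1% FBS) were pre-incubated 2 h at 37 degrees C, given compound by pin tool, then stimulated with TGF-beta at 500 pg/mL final for 18 h before per-cell GFP fluorescence imaging.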
DT40 TDP1 CPT – qHTS for Inhibitors of human tyrosyl-DNA phosphodiesterase 1 (TDP1): qHTS in cells in presence of CPT | chicken DT40 Tdp1-/-;hTDP1 cells + 20 nM CPT, ATP luminescence, 48 h | Potency, µM (titrated, usually from 46.2 µM), for the others: top-dose activity change, negative = growth inhibition, usual class: inhibitors | 12% of 420,000 active; also: potency is read from the fitted curve at half-maximal effect; % is scaled to controls: 0 for no effect and ±100 for the full control effect; nearly all actives have a fitted effect of over 55% in size
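Chicken DT40 Tdp1-/- cells stably complemented with human TDP1 were seeded at 400 cells/well in medium containing 20 nM camptothecin, exposed to pin-transferred compounds, and grown at 37 °C for at least 48 hr. Viability was read as ATP luminescence.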
TDP1 cell noCPT – qHTS for Inhibitors of human tyrosyl-DNA phosphodiesterase 1 (TDP1): qHTS in cells in absence of CPT | Potency, µM (doses to about 46.2 µM), for inactives: at the highest dose activity change, negative = growth inhibition, actives largely listed as inhibitors | AID 686978, 2013 | 15% of 420,000 active | DT40 Tdp1-/- hTDP1 cells, no CPT, ATP luminescence, 48 h; also: potency is read from the fitted curve at half-maximal effect; % is scaled to controls: 0 for no effect and ±100 for the full control effect; nearly all actives have a fitted effect of over 55% in size
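Cells were dispensed at 400 per well, compounds added by pin tool, plates incubated ≥48 hr at 37 °C, then CellTiter-Glo added for 30 min at room temperature before luminescence reading. Line: DT40 Tdp1-/- complemented with hTDP1; camptothecin omitted.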
IL-1B inflam inh – qHTS for Inhibitors of Inflammasome Signaling: IL-1-beta AlphaLISA Primary Screen | THP-1 LPS/ATP IL-1B secretion, AlphaLISA, 16 h; active compounds read low | activity change, % at 57.5 µM | 4.7% of 360,000 active | AID 743279, 2014; in the data active = activity change below about -50%; inconclusive = mostly about -30% to -49%; also: % is scaled to controls: 0 for no effect and ±100 for the full control effect
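THP-1 cells pretreated 1 hr with compounds (up to 57.5 uM final), then stimulated with LPS (250 ng/mL final) plus ATP (1.25 mM final); secreted IL-1B measured by AlphaLISA after 16 hr, decreased signal indicating inhibition.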
An asterisk follows results filed as active; i = inactive; ? = inconclusive; · = no result given. Shown are actives, neighbours in structure and some others; about 18% of the full set was active somewhere. Unless noted, calls follow the shape of the dose curve; as a rule, active = well fitted curve in the direction sought with a large enough effect; inconclusive = small, poorly fitted or top-dose-only effect, or another doubt; inactive = no such curve, though single readings can be large; an effect the other way counts as inactive or inconclusive.

SMILES	TDP1 inh	HepG2 viability	TGFb SMAD3 inh	DT40 TDP1 CPT	TDP1 cell noCPT	IL-1B inflam inh
c1ccc(CN2CCC3(CCCc4ccccc43)CC2)cc1	?	-37%	-3%	?	16µM*	3
CCOC(=O)C1(CCCc2ccccc2)CCN(C(=O)CCCn2cncn2)CC1	5%	-9%	-17%	?	26µM*	-8
COc1ccc(N2CCN(C(=O)c3ccc(C)c(NC(=O)c4nsc5ccccc45)c3)CC2)cc1	3%	-3%	-18%	26µM*	?	·
COc1ccc(S(=O)(=O)N2CCC(C(=O)Nc3ccc(Oc4ccccc4)cc3)CC2)cc1OC	·	-33%	-3%	?	?	·
Cc1ccc(NC(=O)CSc2ccc(-c3ccccn3)nn2)cc1F	2%	4%	?	16µM*	12µM*	108
Cc1oc2ccc(O)c(CN3CCCCC3C)c2c1C(=O)Nc1ccccc1 (stereo not given)	1%	-47%	-21%	?	?	·
COc1ccc2c(c1)C(=O)[C@H](OC(=O)Nc1ccc(C)c(Br)c1)[C@@H](c1ccc(OC)c(Br)c1)O2	2%	·	·	·	·	·
Cc1cc2c(cc1S(=O)(=O)CCC(=O)NC1CCCCC1C)OCC(=O)N2 (stereo not given)	·	-102%	-12%	-19%	-19%	-3
CCOc1ccccc1NC(=O)NS(=O)(=O)c1ccc(C)cc1	-1%	-1%	4%	13%	-23%	-6
N=C(N)N1Cc2ccccc2C(O)C1 (stereo not given)	8%	·	·	·	·	·
CCCSc1nc(C)cc(C)c1S(=O)(=O)c1ccccc1C	-1%	-3%	-13%	16µM*	7.3µM*	3
Nc1ccccc1C(=O)C[C@@H](N)C(=O)O	-2%	·	·	·	·	·
CCCc1cc(=O)[nH]c(SCc2nc(-c3ccc(C)cc3)no2)n1	-3%	-11%	-11%	-18%	-18%	·
CCc1ccc(NC(=O)CC2C(=O)N(c3cccc(C)c3)C(=O)N2Cc2ccc(F)cc2)cc1 (stereo not given)	3%	-49%	?	?	-98%	·
CCNC(=O)C1(C)CCN(Cc2ccc(-c3ccccc3)cc2)C1 (stereo not given)	·	-36%	-3%	?	21µM*	-8
O=C(NCCc1nnc2ccc(NCCCN3CCOCC3)nn12)c1ccccc1F	1%	2%	-5%	1%	2%	-14
Cc1ccc(C)c(N2CCN(CCCc3ccccc3)CC2)c1	·	-44%	-21%	21µM*	?	25
CN(Cc1cccc(Cl)c1)C(=O)C1CSC2(C)CCC(=O)N12 (stereo not given)	3%	1%	?	18µM*	21µM*	15
COc1ccc(Nc2nc(-c3c(C)nc4ncccn34)cs2)cc1	1%	-25%	?	0.0092µM*	0.0073µM*	-61*
COc1ccc(C(=O)Nc2ccccc2-c2nc3ccccc3s2)c(OC)c1	-8%	-9%	-14%	18µM*	16µM*	·
CCOC(=O)C(C)Oc1cccc2c(=O)n(CC(=O)NCc3ccco3)ccc12 (stereo not given)	0%	-25%	-26%	1.6µM*	2.1µM*	-54*
O=C(Nc1ccccc1)c1cc(C2CCCCN2S(=O)(=O)Cc2cccc(C(F)(F)F)c2)on1 (stereo not given)	·	-12%	1%	21µM*	?	-28
Cc1ccc(-n2ncc(C(=O)N3CCc4ccccc4C3)c2C2CCN(C(=O)OC(C)(C)C)CC2)cc1C	4%	-1%	0%	10µM*	?	·
CC(=O)N1CCC2(CC1)CN(Cc1ccccc1)C2	·	·	·	7%	-1%	·
CC1=C(C(=O)OC2CCCCCCC2)C(c2cc3c(cc2Br)OCO3)CC(=O)N1 (stereo not given)	2%	16µM*	?	?	?	-59*
SMILES	TDP1 inh	HepG2 viability	TGFb SMAD3 inh	DT40 TDP1 CPT	TDP1 cell noCPT	IL-1B inflam inh
CC(C)(C)n1nnnc1C(c1cccnc1)N(Cc1ccccc1)Cc1cccs1 (stereo not given)	6%	13%	?	?	?	-29
O=C(Nc1cccc(F)c1)c1oc2ccccc2c1NC(=O)C12CC3CC(CC(C3)C1)C2	-4%	0%	12%	-5%	12%	·
Cc1ccc(/C=C/c2nc3sc(C(=O)O)c(C)c3c(=O)[nH]2)cc1[N+](=O)[O-]	11µM*	5%	7%	-3%	4%	14
COc1cccc(CNC(=O)Cc2ccc(-n3c(=O)[nH]c4ccccc4c3=O)cc2)c1	-3%	3%	?	4.6µM*	3.3µM*	24
COc1ccc(OC)c(Nc2nc(N)c([N+](=O)[O-])c(N3CCOCC3)n2)c1	·	-35%	36%	?	?	?
CCOC(=O)NC(=O)CSc1nc(-c2ccc(C)c(C)c2)cn1-c1ccccc1	-5%	-29%	-23%	?	?	-61*
CC(=O)NC1CC2CCCC(C1)N2C(=O)Nc1ccc(Cl)cc1 (stereo not given)	·	8%	9%	3%	-16%	15
Cc1cc(C)c(S(=O)(=O)c2ccccc2C)c(SCC(C)C)n1	-3%	-1%	-28%	?	23µM*	10
CCCCc1ccc(NC(=O)c2cc3c(=O)n4ccccc4nc3n2C)cc1	1%	6%	-3%	?	?	·
